Unmarked numbers belong to inactive results.
System: MCF10A
Experiment: perturbation Mahalanobis distance of morphological profile vs DMSO controls (Mahalanobis distance (SD units)); higher = stronger morphological change, active = 7 or more
Settings: screen batch: Batch1_Mahalanobis_Distance; 72 h
Procedure: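 MCF10A cells were seeded onto drugs dispensed acoustically into 384-well plates, using one dose per drug chosen from its human peak plasma concentration, and incubated for 72 h at 37 °C. Cells were stained for DNA, tubulin and mitochondria and imaged; 78 CellProfiler features were extracted, plate-normalised and compared with DMSO wells.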

SMILES | perturbation Mahalanobis distance
NC[C@@H]1O[C@H](O[C@H]2[C@@H](O)[C@H](O[C@@H]3[C@@H](O)[C@H](N)C[C@H](N)[C@H]3O[C@H]3O[C@H](CO)[C@@H](O)[C@H](O)[C@H]3N)O[C@@H]2CO)[C@H](N)[C@@H](O)[C@@H]1O [Paromomycin] (332.3 µM) | 4.01
Cc1ccsc1C(=CCCN1CCC[C@@H](C(=O)O)C1)c1sccc1C [Tiagabine] (2.7 µM) | 2.46
C[C@H]1O[C@@H](O[C@H]2[C@@H](O)C[C@H](O[C@H]3[C@@H](O)C[C@H](O[C@H]4CC[C@@]5(C)[C@H](CC[C@@H]6[C@@H]5CC[C@]5(C)[C@@H](C7=CC(=O)OC7)CC[C@]65O)C4)O[C@@H]3C)O[C@@H]2C)C[C@H](O)[C@@H]1O [Digitoxin] (0.16 µM) | 12.1 (active)
CO[C@@H]1[C@@H](OC(N)=O)[C@@H](O)[C@H](Oc2ccc3c(=O)c(NC(=O)c4ccc(O)c(CC=C(C)C)c4)c(O)oc3c2C)OC1(C)C [Novobiocin] (90.8 µM) | 5.81
O=[N+]([O-])c1cnc(CO)n1CCO [Hydroxymetronidazole] (58.4 µM) | 2.36
COCc1c(C(C)C)nc(C(C)C)c(/C=C/[C@@H](O)C[C@@H](O)CC(=O)O)c1-c1ccc(F)cc1 [Cerivastatin] (0.46 µM) | 13.3 (active)
OCCN1C[C@H](O)[C@@H](O)[C@H](O)[C@H]1CO [Miglitol] (45.4 µM) | 1.78
CC/C(=C(\c1ccc(O)cc1)c1ccc(OCCNC)cc1)c1ccccc1 [Endoxifen] (6.75 µM) | 2.6
CC(c1cc2ccccc2s1)N(O)C(N)=O (centres undefined) [Zileuton] (105.4 µM) | 3.71
O=C1CCC(N2C(=O)c3ccccc3C2=O)C(=O)N1 (centres undefined) [Thalidomide] (19.4 µM) | 2.34
CN(C)c1nc(N(C)C)nc(N(C)C)n1 [Altretamine] (98.9 µM) | 2.75
CN(C)C(=N)N=C(N)N [Metformin] (38.4 µM) | 1.76
CC(C)N=C(N)/N=C(\N)Nc1ccc(Cl)cc1 [Proguanil] (3 µM) | 2.24
CCS(=O)(=O)CCn1c([N+](=O)[O-])cnc1C [Tinidazole] (192.9 µM) | 2.45
C[N+](C)(C)CCOC(=O)CCC(=O)OCC[N+](C)(C)C [Succinylcholine Chloride] (12.65 µM) | 2.23
COC(=O)C1=C(C)NC(C)=C(C(=O)OCC(C)C)C1c1ccccc1[N+](=O)[O-] (centres undefined) [Nisoldipine] (13 µM) | 2.36
CCN(CC)C(=O)/C(C#N)=C/c1cc(O)c(O)c([N+](=O)[O-])c1 [Entacapone] (6.6 µM) | 1.99
N=C(N)c1ccc(OCCCCCOc2ccc(C(=N)N)cc2)cc1 [Pentamidine] (7.4 µM) | 7.67 (active)
C=CC[C@@H]1/C=C(\C)C[C@H](C)C[C@H](OC)[C@H]2O[C@@](O)(C(=O)C(=O)N3CCCC[C@H]3C(=O)O[C@H](/C(C)=C/[C@@H]3CC[C@@H](O)[C@H](OC)C3)[C@H](C)[C@@H](O)CC1=O)[C@H](C)C[C@@H]2OC [Tacrolimus] (0.09 µM) | 2.64
CC(C)(Oc1ccc(Cl)cc1)C(=O)O [Clofibric Acid] (368 µM) | 3.07

Same assay, conditions: screen batch: Batch2_Mahalanobis_Distance; 72 h

SMILES | perturbation Mahalanobis distance
Cc1ccsc1C(=CCCN1CCC[C@@H](C(=O)O)C1)c1sccc1C [Tiagabine] (2.7 µM) | 3.14
C[C@H]1O[C@@H](O[C@H]2[C@@H](O)C[C@H](O[C@H]3[C@@H](O)C[C@H](O[C@H]4CC[C@@]5(C)[C@H](CC[C@@H]6[C@@H]5CC[C@]5(C)[C@@H](C7=CC(=O)OC7)CC[C@]65O)C4)O[C@@H]3C)O[C@@H]2C)C[C@H](O)[C@@H]1O [Digitoxin] (0.16 µM) | 17.9 (active)
CO[C@@H]1[C@@H](OC(N)=O)[C@@H](O)[C@H](Oc2ccc3c(=O)c(NC(=O)c4ccc(O)c(CC=C(C)C)c4)c(O)oc3c2C)OC1(C)C [Novobiocin] (90.8 µM) | 6.6
O=[N+]([O-])c1cnc(CO)n1CCO [Hydroxymetronidazole] (58.4 µM) | 3.44
COCc1c(C(C)C)nc(C(C)C)c(/C=C/[C@@H](O)C[C@@H](O)CC(=O)O)c1-c1ccc(F)cc1 [Cerivastatin] (0.46 µM) | 13.1 (active)
OCCN1C[C@H](O)[C@@H](O)[C@H](O)[C@H]1CO [Miglitol] (45.4 µM) | 2.1
CC/C(=C(\c1ccc(O)cc1)c1ccc(OCCNC)cc1)c1ccccc1 [Endoxifen] (6.75 µM) | 7.34 (active)
CC(c1cc2ccccc2s1)N(O)C(N)=O (centres undefined) [Zileuton] (105.4 µM) | 5.1
O=C1CCC(N2C(=O)c3ccccc3C2=O)C(=O)N1 (centres undefined) [Thalidomide] (19.4 µM) | 2.83
CN(C)c1nc(N(C)C)nc(N(C)C)n1 [Altretamine] (98.9 µM) | 3.12
CN(C)C(=N)N=C(N)N [Metformin] (38.4 µM) | 1.8
CC(C)N=C(N)/N=C(\N)Nc1ccc(Cl)cc1 [Proguanil] (3 µM) | 3.24
CCS(=O)(=O)CCn1c([N+](=O)[O-])cnc1C [Tinidazole] (192.9 µM) | 2.69
C[N+](C)(C)CCOC(=O)CCC(=O)OCC[N+](C)(C)C [Succinylcholine Chloride] (12.65 µM) | 2.84
COC(=O)C1=C(C)NC(C)=C(C(=O)OCC(C)C)C1c1ccccc1[N+](=O)[O-] (centres undefined) [Nisoldipine] (13 µM) | 2.36
CCN(CC)C(=O)/C(C#N)=C/c1cc(O)c(O)c([N+](=O)[O-])c1 [Entacapone] (6.6 µM) | 2.48
N=C(N)c1ccc(OCCCCCOc2ccc(C(=N)N)cc2)cc1 [Pentamidine] (7.4 µM) | 9.96 (active)
C=CC[C@@H]1/C=C(\C)C[C@H](C)C[C@H](OC)[C@H]2O[C@@](O)(C(=O)C(=O)N3CCCC[C@H]3C(=O)O[C@H](/C(C)=C/[C@@H]3CC[C@@H](O)[C@H](OC)C3)[C@H](C)[C@@H](O)CC1=O)[C@H](C)C[C@@H]2OC [Tacrolimus] (0.09 µM) | 2.28
CC(C)(Oc1ccc(Cl)cc1)C(=O)O [Clofibric Acid] (368 µM) | 2.64
